esBAF inh: Bmi1 luciferase reporter increase in mESCs, primary screen, esBAF inhibitor project, mouse ES cells, Bmi1 luciferase knock-in, single point; 24 h; 100% = twice the neutral-well signal; reporter increase, % at 12.5 µM; actives 2% (n = 350,000); AID 602393, 2012; in the data active means activation above about 40%; inconclusive means no clear call, values can overlap the other calls;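 further: a rise in the Bmi1 reporter signal indicates esBAF inhibition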
HSF1 activator: HSF-1 activators, primary screen, NIH3T3-HGL cells, MG132 stress, luminescence, single point; NIH3T3-HGL HSF-1 luciferase reporter, 8 h; 100% = twice DMSO control signal; activation, % at 9 µM; actives 1.7% (n = 300,000); AID 504408, 2011;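 active means mean replicate activation of at least 50% with a set share of replicates each reaching 50%; inconclusive means only one of those two conditions met; inactive means mean below 50% and too few replicates reaching it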
SMARCA2 activ: SMARCA2 (BRM) function activators, primary screen, cell-based, luminescence, high throughput. activation, % at 9.1 µM. MG213 cells, MMTV-luciferase reporter, dexamethasone, overnight. actives 1% (n = 370,000). AID 652017, 2013; in the data active means activation above about 7.8%
HSF1 inhib: HSF1 inhibitors in luciferase reporter cells, primary screen, cell-based, NIH3T3, luminescence; NIH3T3-HGL HSE-luciferase, MG132-induced, luminescence 8 h; hits give low values; activity change, negative = inhibition, % at 7.5 µM (by protocol); actives 0.77% (n = 300,000);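 active means more than half of replicate wells show activity change below -50%, luminescence cut by over half; inconclusive means some wells, but at most half, below -50%; inactive means no replicate well below -50%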;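 further: luciferase reports HSF-1 transcriptional activity via heat shock element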
MITF TRPM1 HTS: activators of MITF-driven TRPM1 promoter reporter, primary screen, cell-based, SK-MEL-5, luciferase, single point; SK-MEL-5 TRPM1-promoter luciferase, 24 h; % of positive control, neutral wells = 0; actives 0.75% (n = 300,000); activation, % at 12.5 µM;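 active means mean activation of at least 80% with every replicate also reaching 80%; inconclusive means mean reaches 80% but some replicate falls short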
Wnt act: Wnt/beta-catenin pathway activators, primary screen, cell-based, plate reader, single point; Wnt/beta-catenin reporter cell assay, activator; activation, % at 9.35 µM; actives 1.2% (n = 300,000); AID 743398, 2014; in the data active means activation above about 30%, passing the limit was not always enough; inconclusive means no clear call, values can overlap the other calls
Each line names hits and unclear results; the compound was inactive in the other large screens; ! = repeats disagree. A selection: hits, their analogues and other compounds. The true share with any hit is near 4.3%.

C[C@H]1CCCCO[C@@H](CN(C)Cc2ccc(C(=O)O)cc2)[C@@H](C)CN([C@@H](C)CO)C(=O)c2cc(NC(=O)Nc3ccccc3)ccc2O1	none (no result: HSF1 activator, SMARCA2 activ, HSF1 inhib, MITF TRPM1 HTS, Wnt act)
CC=Cc1ccc2n(c1=O)C[C@@H]1[C@@H](CO)[C@H](C(=O)NCC)[C@H]2N1S(=O)(=O)c1cn(C)cn1 (mixture of isomers)	none (no result: HSF1 activator, SMARCA2 activ, HSF1 inhib, MITF TRPM1 HTS, Wnt act)
COc1ccc(CCNC(=O)c2cc(-c3ccco3)on2)cc1OC	Wnt act 103.4 (no result: esBAF inh)
C[C@@H]1CCCCO[C@H](CN(C)C(=O)Nc2cccc3ccccc23)[C@@H](C)CN([C@@H](C)CO)C(=O)c2cc(NC(=O)CCC(F)(F)F)ccc2O1	none (no result: HSF1 activator, SMARCA2 activ, HSF1 inhib, MITF TRPM1 HTS, Wnt act)
Fc1ccc2c(c1)[C@H]1OCC[C@H]1[C@@H](c1ccco1)N2	none
CN(C)C(=O)C[C@@H]1C=C[C@@H](NC(=O)c2ccc(F)cc2)[C@H](CO)O1	none (no result: HSF1 activator, SMARCA2 activ, HSF1 inhib, MITF TRPM1 HTS, Wnt act)
Cc1noc(C)c1NC(=O)N[C@H]1CC[C@H](CCNC(=O)C2CCC2)O[C@H]1CO	none (no result: HSF1 activator, SMARCA2 activ, HSF1 inhib, MITF TRPM1 HTS, Wnt act)
O=C(O)c1ccc(N/N=C/c2ccncc2)cc1	none (no result: esBAF inh)
O=c1c2c3c(sc2nc(NCCOCCO)n1Cc1ccco1)CCCCC3	HSF1 inhib -62 (no result: MITF TRPM1 HTS)
COc1cc2cc(C(c3nnnn3C(C)(C)C)N3CCc4ccccc4C3)c(=O)[nH]c2cc1OC (centres undefined)	Wnt act 34.4
COC(=O)c1sccc1NC(=O)c1ccc(C#N)cc1	none (no result: SMARCA2 activ, MITF TRPM1 HTS, Wnt act)
CSc1cccc(NC(=O)C(=O)NCc2ccccc2)c1	none (no result: esBAF inh, MITF TRPM1 HTS)
O=C(Nc1nc2ccsc2c(=O)s1)C1CCC1	none (no result: esBAF inh, MITF TRPM1 HTS)
O=C(NCC1CCCO1)c1nn2c(C(F)(F)F)cc(-c3cc(Br)cs3)nc2c1Br (centres undefined)	HSF1 activator 62
C=C(C)Cn1c(NCCC)nc2c1c(=O)n(C)c(=O)n2C	HSF1 inhib -53 (no result: MITF TRPM1 HTS)
C(=N\Nc1nc2ccccc2[nH]1)/c1ccc2c(c1)OCCO2	HSF1 activator 71.3, Wnt act 34.7 (no result: esBAF inh, MITF TRPM1 HTS)
C=CCC1(C(=O)NCCO)CCN(C(=O)OC(C)(C)C)CC1	HSF1 inhib -84
COc1cc(/C=C2\SC(N)=NC2=O)cc(Cl)c1O	none
CC(=O)c1ccc(OCc2cc(=O)n3ccsc3n2)cc1	none (no result: esBAF inh)
Cc1ccc(/C=N/N2C(=O)c3ccccc3NC2c2ccc(C)cc2)cc1 (centres undefined)	HSF1 activator 55.1, MITF TRPM1 HTS inconclusive
CC1CCCCC12NC(=O)N(CC(=O)c1ccc3c(c1)OCO3)C2=O (centres undefined)	none
COc1ccc(C2CC(c3ccc4ccccc4c3)=NN2C(=O)COC(=O)C2CCC(=O)N2)cc1 (centres undefined)	HSF1 activator inconclusive, Wnt act 45.4 (no result: esBAF inh)
CCCC#Cc1cnc2c(c1)C(=O)N([C@@H](C)CO)C[C@@H](C)[C@@H](CN(C)C(=O)NC1CCCC1)O2	none (no result: HSF1 activator, SMARCA2 activ, HSF1 inhib, MITF TRPM1 HTS, Wnt act)
CN1[C@@H]2Cn3c(ccc(-c4cccnc4)c3=O)[C@H]1[C@@H](C(=O)NCCc1ccccc1)[C@@H]2CO	none (no result: HSF1 activator, SMARCA2 activ, HSF1 inhib, MITF TRPM1 HTS, Wnt act)
CS(=O)(=O)N(CC(=O)NCC1CCCO1)c1cc(Cl)ccc1Cl (centres undefined)	HSF1 activator 54
N#C/C(=C\c1cccs1)C(=O)Nc1ccccn1	MITF TRPM1 HTS 89, Wnt act 74 (no result: esBAF inh)
O=C(Cn1cnc2ccccc2c1=O)Nc1ccc2c(c1)OCO2	esBAF inh 57
N#C/C(=C/c1ccc(Br)o1)C(N)=O	HSF1 inhib -92 (no result: Wnt act)
NC(=O)c1oc2ccccc2c1NC(=O)c1nc2ccccc2s1	esBAF inh 63 (no result: Wnt act)
Oc1ccc(/C=N/N=C/c2ccc(O)c(O)c2)cc1O	none (no result: MITF TRPM1 HTS)
Cc1ccc(S(=O)(=O)Nc2cccc3c2O[C@@H](CN(C)C(=O)NC(C)C)[C@@H](C)CN([C@@H](C)CO)C3=O)cc1	none (no result: HSF1 activator, SMARCA2 activ, HSF1 inhib, MITF TRPM1 HTS, Wnt act)
C[C@@H]1CCCCO[C@H](CN(C)Cc2ccc(C(=O)O)cc2)[C@H](C)CN([C@H](C)CO)C(=O)c2cc(NC(=O)Nc3ccccc3)ccc2O1	none (no result: HSF1 activator, SMARCA2 activ, HSF1 inhib, MITF TRPM1 HTS, Wnt act)
C[C@H](O)C#Cc1cnc2c(c1)C(=O)N([C@@H](C)CO)C[C@@H](C)[C@@H](CN(C)C(=O)c1ccccc1F)O2	none (no result: HSF1 activator, SMARCA2 activ, HSF1 inhib, MITF TRPM1 HTS, Wnt act)
COc1ccc(S(=O)(=O)Nc2ccc3c(c2)C(=O)N([C@H](C)CO)C[C@@H](C)[C@@H](CN(C)S(=O)(=O)c2ccccc2)O3)cc1	none (no result: HSF1 activator, SMARCA2 activ, HSF1 inhib, MITF TRPM1 HTS, Wnt act)
O=C(NC(=O)c1ccccc1)Nc1ccc(Cl)cn1	Wnt act 35

From PubChem
